Out of some 1,400 compounds screened, about 380 (27%) were called active. The list shows a part of the results. Unmarked numbers belong to inactive results.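 Rule for the calls: active = mean inhibition above 50% across duplicate retests at 10 µM; inactive = the rest.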
assay: yeast NALP1 reporter signal suppression – S. cerevisiae, luminescence, single concentration, NALP1 inhibitor project, confirmation (AID 488841);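 note: plate controls were DMSO in galactose medium for no effect and cells in plain SD medium for full effect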; details: S. cerevisiae NALP1/ASC/Caspase-1 reporter, beta-gal luminescence; at 10 µM; active compounds read high

In order of rising inhibition:
1. Cc1ccc(S(=O)(=O)N[C@@H](Cc2ccccc2)C(=O)CCl)cc1  -1.6%
2. COC(=O)C1=C(C)NC(C)=C(C(=O)OC)C1c1ccc(OC(=O)c2oc3ccccc3c2C)c(OC)c1  10.6%
3. CC12CCC(C(=O)O)(C/C1=N\O)C2(C)C (stereo unspecified)  15%
4. CSCCNC(C)=O  15%
5. Cc1ccccc1OCC(=O)Nc1cccc(N(C)S(C)(=O)=O)c1  18.4%
6. Cc1cc(SC#N)cc(C)c1NC(=O)CCl  21.6%
7. Cc1ccc(S(=O)(=O)NCc2ccc(C(=O)NCCCN3CCC(Cc4ccccc4)CC3)cc2)cc1  22%
8. CCn1nc(C)cc1Nc1ccccc1  22.3%
9. COC(=O)N/N=C/c1ccc(OC(=O)c2ccco2)c(OC)c1  22.6%
10. CC(C)CC(=O)c1c[nH]c(C(=O)NCc2cccs2)c1  22.6%
11. CCOc1ccc(N=c2oc3cc(O)ccc3cc2C(=O)NCC2CCCO2)cc1 (stereo unspecified)  24.5%
12. Cc1[nH]c2ccccc2c1C(=O)CSc1nc2ncc(Cl)cc2[nH]1  25.4%
13. Cn1cc(CC(=O)Nc2cccc(C#N)c2)c2ccccc21  26.6%
14. CCC(=O)N(Cc1cc2c(C)ccc(C)c2[nH]c1=O)C1CCCCC1  27.1%
15. COc1ccc(OCC(O)Cn2c(=N)n(Cc3ccccc3)c3ccccc32)cc1 (stereo unspecified)  27.4%
16. O=C(O)Cn1nc(-c2ccccc2)oc1=O  27.4%
17. O=C1c2ccccc2C(O)N1c1cccnc1 (stereo unspecified)  27.9%
18. O=C(/C=C/c1cccs1)c1cc(Br)ccc1OC(=O)N1CCOCC1  28.1%
19. Cc1cc(C)c([C@@H]2C[C@H]3CN(C4CCCC4)C(=O)[C@]34CCCN24)c(-n2cccn2)c1  28.9%
20. CN(C)c1nc(N)nc(CSc2nnnn2-c2ccc(C(=O)O)cc2)n1  29.5%
21. CSc1ccccc1NC(=O)Nc1ccccc1Cl  30%
22. CC(C)c1nc2sc3c(=O)[nH]c(=S)[nH]c3c2c2c1CCC2  30.2%
23. COCCCNCCOc1cc(C(C)C)ccc1C  30.8%
24. Cc1ccc(/C=N/NC(=O)c2ccc3nc[nH]c3c2)o1  31.1%
25. c1csc(C2Nc3ccccc3-c3nc4ccccc4n32)c1 (stereo unspecified)  31.5%
26. Cc1ccc(N/C=C/C(=O)C(C)(C)C)c(O)c1  31.6%
27. OC(COCc1ccc2c(c1)OCO2)CN1CCN(Cc2ccccc2)CC1 (stereo unspecified)  32%
28. Nc1c2c(nc3sc4c(c13)CCCC4)CCCCCC2  32.1%
29. COC1=C(Nc2ccc(O)cc2)C(=O)c2ccccc2C1=O  32.3%
30. CCNc1c(C(=O)O)ccc2c1C(=O)c1ccccc1C2=O  32.4%
31. CN(CC(=O)NC(=O)NCc1ccccc1)Cc1cccc(Cl)c1Cl  32.5%
32. O=C(c1ccc(S(=O)(=O)c2ccccc2)cc1)N1CCCCCC1  32.5%
33. O=C(NC(Cc1c[nH]c2ccccc12)C(=O)O)/C(=C\c1ccc2c(c1)OCO2)NC(=O)c1ccccc1 (stereo unspecified)  32.5%
34. CCn1c(=O)cc(SCC(=O)N2CCN(C3CCCCC3)CC2)c2ccccc21  32.6%
35. Cc1ccc2nc(Cl)c(C3CC(c4cccs4)=NN3C(=O)CCCC(=O)O)cc2c1 (stereo unspecified)  33.7%
36. COc1cccc(-c2nn(C)c3sc(C(=O)N4CCOCC4)cc23)c1  35.3%
37. CN(C)c1ccc(N/C=C/C(=O)c2ccccc2)cc1  35.4%
38. CS(=O)(=O)n1nc(-c2ccc(Cl)cc2)nc1SCc1ccccc1  36.2%
39. COc1ccc(C(=O)C2CCCN(C(=O)Cn3nc(C)cc3C)C2)cc1F (stereo unspecified)  36.5%
40. COC(=O)C(Cc1ccccc1)NC(=O)COc1ccc(C(C)(C)C)cc1 (stereo unspecified)  36.6%
41. COc1cccc(CN2CCC(C(=O)N3CCN(c4ccccc4F)CC3)CC2)c1OC  37.2%
42. COc1ccc(C2=NN3C(=O)c4c(ccc(OC)c4OC)C3C2)cc1 (stereo unspecified)  37.6%
43. COc1ccc(NC(=O)c2ccc(C)cc2)c(OC)c1  37.7%
44. O=c1[nH][nH]c(-c2ccccc2O)c1C(C[N+](=O)[O-])c1ccc(Cl)cc1Cl (stereo unspecified)  37.8%
45. c1ccc(-c2c(-c3ccccc3)n(Cc3ccco3)c3ncnc(NCCCn4ccnc4)c23)cc1  38%
46. COC(=O)CCn1nnc(-c2ccc(C(C)C)cc2)n1  38.5%
47. CC1(C)NC(=O)N(CCCCOc2ccc3ccccc3c2Cl)C1=O  38.6%
48. CCCc1ccc(-c2c(C)sc(N)c2C#N)cc1  39%
49. Clc1ccc2c(N/N=C/c3ccccc3Br)ccnc2c1  39%
50. CCNc1ccc(Br)cc(C(=O)/C=C/c2c(Cl)cccc2Cl)c1=O  39.5%
51. O=C(NCCN1C(=O)S/C(=C\c2cccnc2)C1=O)c1cccc(OC(F)F)c1  39.6%
52. CCOC(=O)c1c(O)c2cc(Cl)ccc2n(CC)c1=O  40.1%
53. CCN1CCN(c2cc(C(C)C)nc3c(-c4ccccc4)c(C)nn23)CC1  40.4%
54. Nc1c2c(nc3sc4c(c13)CCCCC4)CCCCC2  40.6%
55. OC(CNCCC1C=Nc2ccccc21)Cn1c2ccc(Cl)cc2c2cc(Cl)ccc21 (stereo unspecified)  40.7%
56. C/C(=N\NC(=O)c1csc(C)c1C)c1ccc(Cl)s1  40.9%
57. COc1ccc2c(c1)C1=NN(/C(C)=C/C(C)=O)C(c3cccc(F)c3)C1CC2 (stereo unspecified)  42.1%
58. CCOc1nc(-c2ccccc2Cl)ccc1C#N  42.2%
59. c1ccc2cc(CSCc3nc4ccccc4[nH]3)ccc2c1  42.5%
60. CCc1cc(OCCCCNCc2ccccc2)ccc1Cl  43.2%
61. Nc1[nH]c(=O)ncc1F  43.8%
62. CCCCNCCOCCOc1ccccc1-c1ccccc1  44%
63. Cc1cc(Nc2ccccc2)nn1C(=O)c1ccccc1  44.5%
64. C=CCNCCOCCSc1ccc(Cl)cc1  45.3%
65. CCN1CCN(C(=O)N[C@@H](C(=O)N[C@@H]2C(=O)N3[C@@H]2SC(C)(C)[C@@H]3C(=O)O)c2ccccc2)C(=O)C1=O  45.5%
66. C=CCc1cc(Cl)ccc1OCCNCCCOC  45.8%
67. CCCCOC(=O)Oc1ccc2c(=O)c(Oc3cc(C)cc(C)c3)coc2c1  45.8%
68. N/C(Cc1ccc(Cl)cc1)=N\OC(=O)C1CCCCC1  46.6%
69. CC(=O)n1cc(-c2ccncc2)c2ccccc21  46.6%
70. O=C1C(Cl)=C(N2CCN(c3ccccc3[N+](=O)[O-])CC2)C(=O)c2ccccc21  47.2%
71. COc1ccc(C)cc1NC(=O)c1ccc(CN2CCN(c3ccccc3)CC2)cc1  47.2%
72. COc1ccccc1N1CCN(C(=O)CSc2ncnc3scc(-c4ccccc4)c23)CC1  47.8%
73. CCc1ccc(OCC(=O)Nc2ccc(CN3CCCCC3)cc2)cc1  48.2%

For C=CCNCCOc1ccc(C(C)(C)c2ccccc2)cc1, the inhibition was 60.4% (active).
In the case of COCCCNCCOc1ccc(C(C)(C)c2ccccc2)cc1, the inhibition is reported as 57.4% (active).
For O=C(Nc1cc(Cl)ccc1-n1cncn1)c1ccc([N+](=O)[O-])s1, the inhibition was 90.7% (active).
With CN(c1ccccc1)c1ccc(/C=C/[N+](=O)[O-])cc1 the inhibition was 95% (active).
For COc1ccc(CNCC(O)(c2ccccc2)c2ccc(Cl)cc2)cc1 (stereo unspecified), the inhibition was 57.9% (active).
With C#C[C@]1(O)CC[C@H]2[C@@H]3CCc4cc(O)ccc4[C@H]3CC[C@@]21C the inhibition was 65.4% (active).
In the case of C#C[C@]1(O)CC[C@H]2[C@@H]3CCC4=C(CCC(=O)C4)[C@H]3CC[C@@]21C, the inhibition is reported as 59.2% (active).
With Cc1ccc(C(C[N+](=O)[O-])c2c(N)n(C)c(=O)n(C)c2=O)cc1 (stereo unspecified) the inhibition was 96.2% (active).
For COc1cccc(F)c1C(C[N+](=O)[O-])c1c(N)n(C)c(=O)n(C)c1=O (stereo unspecified), the inhibition was 89.5% (active).
For COc1ccccc1C(C[N+](=O)[O-])c1c(N)n(C)c(=O)n(C)c1=O (stereo unspecified), the inhibition was 93.7% (active).
With COc1ccc(Nc2cc(C)c3ccc(O)cc3n2)cc1 the inhibition was 89.7% (active).
With Cc1cc(Nc2ccccc2)nc2cc(O)ccc12 the inhibition was 84.7% (active).
In the case of COc1cc(/C=C/C(=O)c2ccc(Cl)s2)cc(OC)c1O, the inhibition is reported as 50.9% (active).
In the case of CCCc1[nH]n(-c2nc3ccccc3s2)c(=O)c1C=NCC(C)C, the inhibition is reported as 54.1% (active).
With O=C(/C=C/c1ccccn1)c1ccc(Br)cc1O the inhibition was 67.5% (active).
With O=C(/C=C/c1c[nH]c2ccccc12)c1ccccc1 the inhibition was 80.5% (active).
For OC(CN1CCN(Cc2ccccc2)CC1)Cn1c2ccccc2c2ccccc21 (stereo unspecified), the inhibition was 63.1% (active).
With OC(CN1CCCCC1)Cn1c2ccc(Cl)cc2c2cc(Cl)ccc21 (stereo unspecified) the inhibition was 52.5% (active).
In the case of COc1ccc(C)cc1NC(=O)c1ccc(OC(F)F)cc1, the inhibition is reported as 59.4% (active).
For Cc1c(Cl)cccc1NC(=O)c1cccc(OC(F)F)c1, the inhibition was 53% (active).
For c1ccc2[nH]c3cc4ncnc4cc3nc2c1, the inhibition was 52.8% (active).
In the case of CC(C)Oc1ccc2c(=O)c(-c3ccccc3)coc2c1, the inhibition is reported as 66.2% (active).
With CC1CCN(c2nc(CN3CCCCC3)nc3scc(-c4ccccc4)c23)CC1 the inhibition was 65.5% (active).
In the case of COC(=O)Cn1nc(-c2ccccc2)c2ccccc21, the inhibition is reported as 99.7% (active).
For COC(=O)N/N=C/c1ccc(-c2cccc(Cl)c2)o1, the inhibition was 68.8% (active).
With O=C1c2ccccc2C(Nc2ccc(Cl)cn2)N1Cc1ccccc1 (stereo unspecified) the inhibition was 55.5% (active).
In the case of CC1CCc2nc3sc4c(c3c(N)c2C1)CCCC4 (stereo unspecified), the inhibition is reported as 56.2% (active).
In the case of O=C(NCc1cccs1)c1csc2ccccc12, the inhibition is reported as 51.3% (active).

From PubChem BioAssay AID488841 (Sanford-Burnham Center for Chemical Genomics, 2010)
